High-throughput results deposited in PubChem BioAssay by National Center for Advancing Translational Sciences (NCATS).
A selection: hits, their analogues and other compounds. The true share with any hit is near 21%.
IL1B secr inh = inflammasome signaling inhibition, IL-1 beta readout. THP-1 LPS/ATP IL-1B secretion, AlphaLISA, 16 h; active compounds read low. activity change, % at 57.5 µM. 360,000 compounds, 4.7% hits; in the data active = activity change below about -50%; inconclusive = mostly about -30% to -49%
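Secreted IL-1B measured by AlphaLISA bead assay after 16 h compound exposure of THP-1 cells; compounds (final up to 57.5 uM) added 1 h before LPS (250 ng/mL) and ATP (1.25 mM) stimulation; lower signal means less secretion.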
TDP1 cell CPT = DT40-hTDP1 cell growth loss with CPT; chicken DT40 Tdp1-/-;hTDP1 cells + 20 nM CPT, ATP luminescence, 48 h; 420,000 compounds, 12% hits; Potency, µM (doses to about 46.2 µM), most hits filed as inhibitors; also: nearly all actives have a fitted effect of over 55% in size
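Cell growth measured by CellTiter-Glo luminescence after a minimum 48 h, 37 C compound exposure with 20 nM CPT in Tdp1-knockout DT40 cells stably expressing hTDP1, seeded 400/well; qHTS titration format.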
DT40 TDP1 no CPT = qHTS for Inhibitors of human tyrosyl-DNA phosphodiesterase 1 (TDP1): qHTS in cells in absence of CPT | 420,000 compounds, 15% hits | DT40 Tdp1-/- hTDP1 cells, no CPT, ATP luminescence, 48 h | Potency, µM (top dose mostly 46.2 µM), usual class: inhibitors | AID 686978, 2013; also: nearly all actives have a fitted effect of over 55% in size
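Compound effects on proliferation are scored in DT40 Tdp1-/-;hTDP1 cells in the absence of CPT. ATP levels (CellTiter-Glo luminescence) are recorded after a ≥48 hr, 37 °C incubation.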
VP16 counter = counter-screen for ROR gamma inhibitors: Gal4-VP16 reporter | Drosophila S2 Gal4-VP16 UAS-luciferase, luminescence, 20 h | Potency, µM (doses to about 53.6 µM), hits mostly inhibitors | 310,000 compounds, 3.5% hits | AID 2546;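 also: Gal4-VP16 expression switched on by copper sulfate through the metallothionein promoter; nearly all actives have a fitted effect of over 50% in size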
ELG1 DNA repair = blocks ELG1-dependent DNA repair in HEK293T cells; HEK293T ELG1-luciferase reporter, luminescence, 16 h; DNA damage induced by 5-fluorouridine; 330,000 compounds, 2.3% hits; AID 504467; Potency, µM (titrated, usually from 46.1 µM), most hits filed as inhibitors; also: nearly all actives have a fitted effect of over 55% in size
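Step one: seed 2,000 cells per well. Step two: pin-transfer compound or DMSO alongside 5-fluorouridine. Step three: incubate 16 hr, 37 °C, 5% CO2. Step four: add ONE-Glo, wait 30 min, read luminescence.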
RORg inh = inhibitors of mouse ROR gamma transcriptional activity; Potency, µM (doses to about 53.6 µM), usual class: inhibitors; P51450; AID 2551; Drosophila S2 Gal4-RORgamma UAS-luciferase reporter, 20 h; 310,000 compounds, 5.4% hits; also: nearly all actives have a fitted effect of over 60% in size
Target sequence (P51450 whole entry, looked up, the tested form may be a part): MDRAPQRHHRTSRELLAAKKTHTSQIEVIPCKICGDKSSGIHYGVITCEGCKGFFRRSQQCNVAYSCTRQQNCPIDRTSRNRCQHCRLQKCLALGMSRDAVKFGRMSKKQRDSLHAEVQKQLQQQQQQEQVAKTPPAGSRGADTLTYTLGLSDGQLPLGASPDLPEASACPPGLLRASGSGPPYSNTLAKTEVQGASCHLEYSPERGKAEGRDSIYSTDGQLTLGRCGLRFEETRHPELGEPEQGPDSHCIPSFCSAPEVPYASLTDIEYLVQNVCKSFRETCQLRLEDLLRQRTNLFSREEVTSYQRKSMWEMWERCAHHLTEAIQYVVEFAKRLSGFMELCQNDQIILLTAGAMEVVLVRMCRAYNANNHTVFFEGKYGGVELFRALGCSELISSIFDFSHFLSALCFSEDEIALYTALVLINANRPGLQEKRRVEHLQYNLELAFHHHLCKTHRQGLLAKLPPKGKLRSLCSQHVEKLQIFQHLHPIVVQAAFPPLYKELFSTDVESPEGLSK
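Compounds are pin-transferred onto Drosophila Schneider cells expressing a copper-inducible Gal4–ROR gamma transactivation domain fusion. After 1 hr, copper sulfate is added to 700 uM final; luciferase is read 20 hr later.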
Hits are given with their value; n = inactive; u = inconclusive; x = no result shown; [ ] = dose if it differs, or a comment. Unless noted, calls follow the shape of the dose curve; as a rule, active = well fitted curve in the direction sought with a large enough effect; inconclusive = small, poorly fitted or top-dose-only effect, or another doubt; inactive = no such curve, though single readings can be large; an effect the other way counts as inactive or inconclusive.

SMILES	IL1B secr inh	TDP1 cell CPT	DT40 TDP1 no CPT	VP16 counter	ELG1 DNA repair	RORg inh
Nc1nc(N)c(N=O)c(OCC2CCCCC2)n1	u	12µM	7.3µM	u	u	u
CCCc1cc(=O)[nH]c(SCCc2ccccc2)n1	n	n	n	n	n	n
O=C(/C=C/c1ccccc1Cl)Nn1cnc2ccccc2c1=O	n	u	n	n	u	n
Cc1cc(=O)n(CC(=O)NCc2ccc(OC(C)C)cc2)c2c1c(C)nn2-c1cccc(F)c1	x	n	u	x	x	x
COc1ccccc1CNC(=O)CN1C(=O)COc2ccc(S(=O)(=O)Nc3ccccc3)cc21	x	n	u	x	x	x
C=CCNC(=S)NN=C1CCCCCCC1	n	16.4µM	25.9µM	4.47µM	n	0.355µM
O=C(/C=C/c1ccccc1)NC(NC(=S)Nc1ccc(C(=O)O)cc1)C(Cl)(Cl)Cl (stereo not given)	n	n	n	n	n	n[10 µM]
CCN1CCN(c2ccc(S(=O)(=O)N3CCOCC3)cc2NC(=O)c2ccc(C)c(C)c2)CC1	n	u	u	x	n	x
CCOc1ccc(NC(=O)c2oc3ccccc3c2NC(=O)C(C)(C)C)cc1	x	u	18µM	x	x	x
COc1ccc(-c2cc(-c3cc(F)ccc3O)[nH]n2)cc1OC	n	u	u	u	u	n
CC1=CC(C)(C)n2c(O)c(N=NC(N)=S)c3cccc1c32	n	u	u	2µM	n	1.1µM
